# Assay results reported in PubChem BioAssay (NCATS).
# Records with an inconclusive call do not appear. Entries that show only a call come without a potency. Activity calls are given as the source filed them. The call rests on the fitted dose curve.
# Test: Primary qHTS for Huh7 cytotoxicity: counterscreen for inhibitors of MERS-S pseudotyped particle cell entry (AID 1479147)
# Conditions: cell viability read-out; series mostly up to 57.1 µM
row,SMILES,Potency
1,CC(C)(C)c1ccc(C(O)CCCN2CCC(C(O)(c3ccccc3)c3ccccc3)CC2)cc1 (stereo not given),inactive
2,CCOC(=O)Cn1cccc1-c1nc(-c2ccc(OC)cc2)c(-c2ccc(OC)cc2)s1,inactive
3,CCN(CC)CC(=O)OCC(=O)[C@@]1(O)CC[C@H]2[C@@H]3CCC4=CC(=O)CC[C@]4(C)[C@H]3[C@@H](O)C[C@@]21C,inactive
4,CC[C@H](c1ccc(O)cc1)[C@@H](CC)c1ccc(O)cc1,inactive
5,CCCC(=O)O[C@]1(C(=O)CCl)[C@@H](C)C[C@H]2[C@@H]3CCC4=CC(=O)C=C[C@]4(C)[C@@]3(F)C(=O)C[C@@]21C,inactive
6,CC(C)C(=O)Nc1cccc(C2CN3CCSC3=N2)c1 (stereo not given),inactive
7,CC(C)[C@@H]1CC[C@@H](C)CC1=O,inactive
8,NC(=O)c1ncn([C@@H]2O[C@H](CO)[C@@H](O)[C@H]2O)c1N,inactive
9,CCN(CCCCOC(=O)c1ccc(OC)c(OC)c1)C(C)Cc1ccc(OC)cc1 (stereo not given),inactive
10,COc1ccc(-c2cc(C(F)F)nn2-c2ccc(S(N)(=O)=O)cc2)cc1F,inactive
11,O=C(O)CNC(=O)c1ccccc1I,inactive
12,CC(=O)[C@H]1CC[C@H]2[C@@H]3CC=C4C[C@@H](O)CC[C@]4(C)[C@H]3CC[C@]12C,inactive
13,CN1C[C@H](C(=O)N[C@]2(C)O[C@@]3(O)[C@@H]4CCCN4C(=O)[C@H](Cc4ccccc4)N3C2=O)C[C@@H]2c3cccc4[nH]cc(c34)C[C@H]21,inactive
14,Cn1c(=O)c2c(ncn2C)n(C)c1=O,inactive
15,CCOC(=O)C1=C(C)NC(C)=C(C(=O)OCC)C1c1ccccc1/C=C/C(=O)OC(C)(C)C,inactive
16,N=C(N)c1ccc2cc(OC(=O)c3ccc(N=C(N)N)cc3)ccc2c1,inactive
17,FC(F)(F)C(F)(F)C(F)(F)C(F)(F)C(F)(F)C(F)(F)C(F)(F)C(F)(F)Br,inactive
18,CCC(CN)=C(c1ccccc1)c1ccccc1,inactive
19,COc1cc(C(=O)OCCCN2CCCN(CCCOC(=O)c3cc(OC)c(OC)c(OC)c3)CC2)cc(OC)c1OC,inactive
20,COc1ccc2[nH]c(S(=O)Cc3ncc(C)c(OC)c3C)nc2n1 (stereo not given),inactive
21,CCN(CCCc1ccccc1)CCCc1ccccc1,inactive
22,C[C@]12CCC(=O)C=C1[C@@H]1C[C@@H]1[C@H]1[C@@H]3[C@@H]4C[C@@H]4[C@@]4(CCC(=O)O4)[C@@]3(C)CC[C@@H]12,inactive

# Test: Primary qHTS for inhibitors of MERS-S pseudo-typed particle cell entry (AID 1479149); further: nearly all actives have a fitted effect of over 60% in size; further: potency means the concentration at half of the fitted maximal effect
# Conditions: MERS-S pseudotyped particle entry, luciferase; series mostly up to 57.1 µM
row,SMILES,Potency
1,CNC[C@H](O)c1ccc(O)c(O)c1,inactive
2,COc1ccc(-c2nc3ccc(C4=NNC(=O)CC4C)cc3[nH]2)cc1 (stereo not given),inactive
3,O=C(Nc1ccc([N+](=O)[O-])cc1Cl)c1cc(Cl)ccc1O,2000 nM (active)
4,CN(C)c1ccc(C(=C2C=CC(=[N+](C)C)C=C2)c2ccc(N(C)C)cc2)cc1,1120 nM (active)
5,Cc1cc2nc3ccc(=[N+](C)C)cc-3sc2cc1N,17800 nM (active)
6,CCCCCCc1ccc(O)cc1O,891 nM (active)
7,CN(C)c1ccc(C(=C2C=CC(=[N+](C)C)C=C2)c2ccccc2)cc1,891 nM (active)
8,O=C(O)c1cccc(-c2noc(-c3ccccc3F)n2)c1,inactive
9,OC[C@H]1O[C@@H](n2cnc3c(=S)nc[nH]c32)[C@H](O)[C@@H]1O,inactive
10,C1CCC(C(CC2CCCCN2)C2CCCCC2)CC1 (stereo not given),10000 nM (active)

# Test: Primary qHTS for Vero E6 cytotoxicity: counterscreen for inhibitors of SARS-S pseudo-typed particle cell entry (AID 1479150); further: potency means the concentration at half of the fitted maximal effect
# Conditions: cell viability; series mostly up to 57.1 µM
row,SMILES,Potency
1,CC(C)(C)c1ccc(C(O)CCCN2CCC(C(O)(c3ccccc3)c3ccccc3)CC2)cc1 (stereo not given),inactive
2,CN1CCCC(CC2c3ccccc3Sc3ccccc32)C1 (stereo not given),inactive
3,CCCCOc1cc(C(=O)NCCN(CC)CC)c2ccccc2n1,inactive
4,CNC[C@H](O)c1ccc(O)c(O)c1,inactive
5,COc1ccc(-c2nc3ccc(C4=NNC(=O)CC4C)cc3[nH]2)cc1 (stereo not given),inactive
6,CCOC(=O)Cn1cccc1-c1nc(-c2ccc(OC)cc2)c(-c2ccc(OC)cc2)s1,inactive
7,O=C(Nc1ccc([N+](=O)[O-])cc1Cl)c1cc(Cl)ccc1O,1580 nM (active)
8,CCN(CC)CC(=O)OCC(=O)[C@@]1(O)CC[C@H]2[C@@H]3CCC4=CC(=O)CC[C@]4(C)[C@H]3[C@@H](O)C[C@@]21C,inactive
9,CC[C@H](c1ccc(O)cc1)[C@@H](CC)c1ccc(O)cc1,inactive
10,CCCC(=O)O[C@]1(C(=O)CCl)[C@@H](C)C[C@H]2[C@@H]3CCC4=CC(=O)C=C[C@]4(C)[C@@]3(F)C(=O)C[C@@]21C,inactive
11,CC(C)C(=O)Nc1cccc(C2CN3CCSC3=N2)c1 (stereo not given),inactive
12,CC(C)[C@@H]1CC[C@@H](C)CC1=O,inactive
13,NC(=O)c1ncn([C@@H]2O[C@H](CO)[C@@H](O)[C@H]2O)c1N,inactive
14,CCN(CCCCOC(=O)c1ccc(OC)c(OC)c1)C(C)Cc1ccc(OC)cc1 (stereo not given),inactive
15,COc1ccc(-c2cc(C(F)F)nn2-c2ccc(S(N)(=O)=O)cc2)cc1F,inactive
16,CCN(CC)CCCN(c1ccccc1)C1Cc2ccccc2C1,inactive
17,O=C(O)CNC(=O)c1ccccc1I,inactive

row,SMILES,Potency
1,CC(=O)[C@H]1CC[C@H]2[C@@H]3CC=C4C[C@@H](O)CC[C@]4(C)[C@H]3CC[C@]12C,inactive
2,CN1C[C@H](C(=O)N[C@]2(C)O[C@@]3(O)[C@@H]4CCCN4C(=O)[C@H](Cc4ccccc4)N3C2=O)C[C@@H]2c3cccc4[nH]cc(c34)C[C@H]21,inactive
3,CC(C)=CCC/C(C)=C/CC/C(C)=C/C(=O)OCC(=O)[C@@]1(O)CC[C@H]2[C@@H]3CCC4=CC(=O)C=C[C@]4(C)[C@H]3[C@@H](O)C[C@@]21C,inactive
4,Cn1c(=O)c2c(ncn2C)n(C)c1=O,inactive
5,CCOC(=O)C1=C(C)NC(C)=C(C(=O)OCC)C1c1ccccc1/C=C/C(=O)OC(C)(C)C,inactive
6,N=C(N)c1ccc2cc(OC(=O)c3ccc(N=C(N)N)cc3)ccc2c1,inactive
7,FC(F)(F)C(F)(F)C(F)(F)C(F)(F)C(F)(F)C(F)(F)C(F)(F)C(F)(F)Br,inactive
8,CCC(CN)=C(c1ccccc1)c1ccccc1,inactive
9,COc1cc(C(=O)OCCCN2CCCN(CCCOC(=O)c3cc(OC)c(OC)c(OC)c3)CC2)cc(OC)c1OC,inactive
10,CCCCCCc1ccc(O)cc1O,inactive
11,COc1ccc2[nH]c(S(=O)Cc3ncc(C)c(OC)c3C)nc2n1 (stereo not given),inactive
12,CCN(CCCc1ccccc1)CCCc1ccccc1,inactive
13,Oc1c(I)cc(Cl)c2cccnc12,inactive
14,C[C@]12CCC(=O)C=C1[C@@H]1C[C@@H]1[C@H]1[C@@H]3[C@@H]4C[C@@H]4[C@@]4(CCC(=O)O4)[C@@]3(C)CC[C@@H]12,inactive
15,CCCCOc1cc(C(=O)OCCN(CC)CC)ccc1N,inactive
16,C#C[C@]1(O)CC[C@H]2[C@@H]3CCc4cc(O)ccc4[C@H]3CC[C@@]21C,inactive
